Data from PubChem BioAssay AID463176 (Southern Research Specialized Biocontainment Screening …, 2010).

test: PhoP regulon inhibitors in S. Typhimurium, late-stage follow-up, synthesized compounds, set 5 (AID 463176); conditions: S. Typhimurium PhoP-promoter GFP reporter, fluorescence, 4 h; series mostly up to 150 µM; inhibition: at the top concentration;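 active = inhibition above 30% at one or more tested concentrations in the dose response; inactive = inhibition below 30% at every tested concentration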

inhibition, inactive:
Cc1ccc(C2Sc3ccccc3N=C3c4ccccc4CC32)cc1 (stereo unspecified) -35.8%
O=C1C2=C(Nc3ccccc3SC2c2cccnc2)c2ccccc21 (stereo unspecified) 14%
Clc1ccc(C2Sc3ccccc3N=C3c4ccccc4CC32)cc1 (stereo unspecified) -7.91%
O=C1C2=C(Nc3ccccc3SC2c2cccc(Br)c2)c2ccccc21 (stereo unspecified) 13.8%
COc1cccc(NC(=O)N2CCCN(Cc3ccccc3F)C2)c1 25.4%
O=C1C2=C(Nc3ccccc3SC2c2ccc(Cl)cc2)c2ccccc21 (stereo unspecified) 29.2%
